Reference: PubChem BioAssay AID837 (The Scripps Research Institute Molecular Screening Center, 2007)
The source made the active and inactive calls.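 How the source made its calls: active means relative FRET score above 0.01, or acceptor fluorescence over 30% below the sample-well median; inactive means the rest.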

Each compound was assayed against Protein Rev (Human immunodeficiency virus type 1 group M subtype B (isolate WMJ22)) (UniProt P05866) (assay: disruptors of Rev peptide-RRE RNA complex – biochemical, FRET, acceptor and relative FRET calls, confirmation (AID 837;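 further: relative FRET combines rise in Cy5 acceptor with fall in fluorescein donor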)). Conditions: Fl-Rev peptide / Cy5-RRE RNA FRET, 1536-well; at 8 µM.
Chain of Protein Rev (Human immunodeficiency virus type 1 group M subtype B (isolate WMJ22)) (P05866 whole entry, looked up): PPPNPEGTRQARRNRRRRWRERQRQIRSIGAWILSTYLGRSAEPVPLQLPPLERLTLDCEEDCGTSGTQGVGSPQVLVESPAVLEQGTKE

Row | SMILES | outcome
1 | Cc1ccc(C2NC(=O)c3c(sc4c3CCN(C)C4)N2)s1 (stereo not given) | inactive
2 | O=[N+]([O-])c1ccc2nc(-c3ccc(Cl)cc3)n(OCc3ccccc3)c2c1 | inactive
3 | COc1ccccc1Nc1nc(N)nc(CN(C)C2CCCCC2)n1 | inactive
4 | CCCN(N=Nc1cccc([N+](=O)[O-])c1)c1cccc([N+](=O)[O-])c1 | inactive
5 | N#Cc1c(NCCN)nc(-c2ccco2)c2c1CCCC2 | inactive
6 | O=C(CN1C2=NCCN2c2ccccc21)c1ccc(Br)cc1 | active
7 | NCCCCCc1nnc(SC/C=C/c2ccccc2)o1 | inactive
8 | CCN(CC)CCCNC(=O)c1cc(-c2ccc(Cl)c(Cl)c2)on1 | inactive
9 | Cc1nc(NC(=O)c2ccc(Br)o2)sc1C | inactive
10 | N=c1n(Cc2ccccc2)c2ccccc2n1CC(O)c1ccco1 (stereo not given) | inactive
11 | CC(=Nc1ccc(C)cc1)c1sc2ccccc2c1O | inactive
12 | COn1cnnc1-c1ccccc1 | inactive
13 | Cc1cc(C)cc(NC2=NC3(CCCCC3)N=C(N)N2)c1 | inactive
14 | COc1ccc2c3c(cccc13)NN=C2C | inactive
15 | O=c1[nH]c2cc(Br)cnc2nc1/C=C(\O)c1ccc(F)cc1 | inactive
16 | Cc1ccc(C(=O)/C=C/c2ccccc2)o1 | inactive
17 | CC(C)OC(=O)c1c2nc3ccccc3nc2n2c1[nH]c(=O)c1ccccc12 | inactive
18 | CN1/C(=C\C=Nc2ccc3ccccc3c2)C(C)(C)c2ccccc21 | inactive
19 | Cc1ccsc1C1NC(=O)c2c(sc3c2CCN(C)C3)N1 (stereo not given) | inactive
20 | FC(F)(F)c1cc(-c2ccco2)nc(NCc2ccc(Cl)cc2)n1 | inactive
